Biological target: SLC6A17
Assay: pooled miR-30 sensor sort-seq; sequence = guide strand
Conditions: shRNA
Also: reference of the scale not given here.

How did the sensor-assay potency score (higher = more potent) turn out when TTTCTCAGCATTCTCGACCACA was run?
The sensor-assay potency score (higher = more potent) was -0.65.

How did the sensor-assay potency score (higher = more potent) turn out when AAGAAGAACATGACGGACCAGA was run?
The sensor-assay potency score (higher = more potent) was 0.0729.

For TATATAGTGCCACACACCGATG, which sensor-assay potency score (higher = more potent) is on record?
The sensor-assay potency score (higher = more potent) was -1.62.

For TATAGTAGAGTGTCTCTCCTGG, which sensor-assay potency score (higher = more potent) is on record?
Its sensor-assay potency score (higher = more potent) is 0.772.

How did the sensor-assay potency score (higher = more potent) turn out when TTGTAGGACACGGAGAGGGTGT was run?
The sensor-assay potency score (higher = more potent) was -0.674.

For TAGTGCCACACACCGATGCTGC, which sensor-assay potency score (higher = more potent) is on record?
The sensor-assay potency score (higher = more potent) was -1.34.

TTGTCCTGCTTATTGTAGCTGG was tested. Which sensor-assay potency score (higher = more potent) did it give?
The sensor-assay potency score (higher = more potent) was -0.728.

Biological target: SLC6A18
Assay: as above
Conditions: shRNA

For TTGTAGTACAGGCTGATCAGGA, which sensor-assay potency score (higher = more potent) is on record?
Its sensor-assay potency score (higher = more potent) is -0.436.

Which sensor-assay potency score (higher = more potent) does the source give for TTCAGTGTCTGCCGGTACCAGA here?
Its sensor-assay potency score (higher = more potent) is -1.1.

With TTGTATCTCAGTGGCTTCCAGA as the sequence, how does the sensor-assay potency score (higher = more potent) read?
Its sensor-assay potency score (higher = more potent) is -0.724.

For TAAACGACACCCACAACCTCGA, which sensor-assay potency score (higher = more potent) is on record?
The sensor-assay potency score (higher = more potent) was -0.526.

With ATTGTCGAAAATCTCCAGCCAG as the sequence, how does the sensor-assay potency score (higher = more potent) read?
Its sensor-assay potency score (higher = more potent) is -0.569.

With TGAACAAGTAGATGAGTCCTTT as the sequence, how does the sensor-assay potency score (higher = more potent) read?
The sensor-assay potency score (higher = more potent) was -0.149.

TAGAGCTTCTCCTGACGCGAGG was tested. Which sensor-assay potency score (higher = more potent) did it give?
The sensor-assay potency score (higher = more potent) was -1.31.

Which sensor-assay potency score (higher = more potent) does the source give for ATTAGTTGCTTTGAACCCCAGG here?
Its sensor-assay potency score (higher = more potent) is -0.521.

With TTGTCGAAAATCTCCAGCCAGT as the sequence, how does the sensor-assay potency score (higher = more potent) read?
The sensor-assay potency score (higher = more potent) was -1.14.

How did the sensor-assay potency score (higher = more potent) turn out when ATGGTGTTGTAGTACAGGCTGA was run?
Its sensor-assay potency score (higher = more potent) is -0.98.

How did the sensor-assay potency score (higher = more potent) turn out when TGAAGTAAATCACCTTCCCTGT was run?
The sensor-assay potency score (higher = more potent) was -0.768.

Biological target: SLC6A3
Assay: as above
Conditions: shRNA

How did the sensor-assay potency score (higher = more potent) turn out when TATTGATGTGGCACGCACCTGA was run?
The sensor-assay potency score (higher = more potent) was -0.154.

For ATCTGCTGGATGTCGTCGCTGA, which sensor-assay potency score (higher = more potent) is on record?
Its sensor-assay potency score (higher = more potent) is -0.478.

TTGGTGAACTTGTTGTAGCTGG was tested. Which sensor-assay potency score (higher = more potent) did it give?
The sensor-assay potency score (higher = more potent) was 0.547.

With TAGATGATGAAGATCAGCCCTG as the sequence, how does the sensor-assay potency score (higher = more potent) read?
The sensor-assay potency score (higher = more potent) was -0.145.

TTTTGTAGCACAGGTAGGGGAA was tested. Which sensor-assay potency score (higher = more potent) did it give?
Its sensor-assay potency score (higher = more potent) is -0.466.

For TAGCAGTTGTTGGTGAACTTGT, which sensor-assay potency score (higher = more potent) is on record?
The sensor-assay potency score (higher = more potent) was -0.216.

With TATTCTTGTAAACAAAAACTGC as the sequence, how does the sensor-assay potency score (higher = more potent) read?
The sensor-assay potency score (higher = more potent) was -1.01.

With TTGTTGGTGAACTTGTTGTAGC as the sequence, how does the sensor-assay potency score (higher = more potent) read?
Its sensor-assay potency score (higher = more potent) is -0.855.

TTCGCAAACATAAAAACTGTTG was tested. Which sensor-assay potency score (higher = more potent) did it give?
Its sensor-assay potency score (higher = more potent) is -1.05.

Which sensor-assay potency score (higher = more potent) does the source give for TTACAGCAACACAAGACACGGC here?
Its sensor-assay potency score (higher = more potent) is 0.179.

For TTTCCTGGTGAGACATACCAGG, which sensor-assay potency score (higher = more potent) is on record?
Its sensor-assay potency score (higher = more potent) is -1.03.

For TTTTTGTAGCACAGGTAGGGGA, which sensor-assay potency score (higher = more potent) is on record?
The sensor-assay potency score (higher = more potent) was -0.961.

Biological target: SLC7A11
Assay: as above
Conditions: shRNA

For TACTTCTTCAGTAACAAAGTTG, which sensor-assay potency score (higher = more potent) is on record?
Its sensor-assay potency score (higher = more potent) is -0.481.

With TTTGTATCGAAGATAAATCAGC as the sequence, how does the sensor-assay potency score (higher = more potent) read?
The sensor-assay potency score (higher = more potent) was -1.16.

How did the sensor-assay potency score (higher = more potent) turn out when TTCTTCAGTAACAAAGTTGAGG was run?
Its sensor-assay potency score (higher = more potent) is -0.835.

For TTTAGGACCATCACTACAGTTA, which sensor-assay potency score (higher = more potent) is on record?
Its sensor-assay potency score (higher = more potent) is -0.265.

TAATTAGCTGCATAACTCCAGG was tested. Which sensor-assay potency score (higher = more potent) did it give?
Its sensor-assay potency score (higher = more potent) is -0.703.

For TTCAGTAACAAAGTTGAGGTAA, which sensor-assay potency score (higher = more potent) is on record?
The sensor-assay potency score (higher = more potent) was 0.0391.

Which sensor-assay potency score (higher = more potent) does the source give for TAATACTTGAATCTCTTCCTGA here?
The sensor-assay potency score (higher = more potent) was 0.636.

Which sensor-assay potency score (higher = more potent) does the source give for TTAATTAGCTGCATAACTCCAG here?
Its sensor-assay potency score (higher = more potent) is 0.313.

Which sensor-assay potency score (higher = more potent) does the source give for TAAAGTTCTGCGTTTGACCTTT here?
Its sensor-assay potency score (higher = more potent) is 0.169.

For TATATGTGTAATGACCTCCAGA, which sensor-assay potency score (higher = more potent) is on record?
The sensor-assay potency score (higher = more potent) was -0.907.
